PubChem BioAssay (EPA / NIEHS)
Some compounds were tested as several samples or in several runs, with calls that do not always agree. Active and inactive are the calls of the source. The calls were made as follows: active = hit-call score of the fitted dose curve at least 0.9, where 1 is the maximum; inactive = score below 0.9.

What follows are compounds tested on E-selectin (Homo sapiens) (UniProt P16581) (assay: BSK_LPS_Eselectin: BioMAP Diversity Plus: LPS Assay for Eselectin Biomarker Activity (AID 2283077)). Conditions: primary human HUVEC with PBMC; actives raise or lower the signal.
Method: BSK_LPS is a cell-based, multiplexed-readout assay that uses umbilical vein endothelium and peripheral blood mononuclear cells, a human vascular primary cell co-culture, with measurements taken at 24 hours after chemical dosing in a 96-well plate.BSK_LPS_Eselectin is an assay component measured in the BSK_LPS assay. It measures E-selectin antibody related to regulation of gene expression using ELISA technology.Data from the assay component BSK_LPS_Eselectin was analyzed into 1 assay endpoint. This assay endpoint, BSK_LPS_Eselectin, was analyzed with bidirectional fitting relative to DMSO as the negative control and baseline of activity. Using a type of binding reporter, gain or loss-of-signal activity can be used to understand changes in the signaling as they relate to the gene SELE. Furthermore, this assay endpoint can be referred to as a primary readout, because this assay has produced multiple assay endpoints where this one serves a signaling function. To generalize the intended target to other relatable targets, this assay endpoint is annotated to the cell adhesion molecules intended target family, where the subfamily is selectins.
The levels of cell surface (or secreted, indicated by the prefix "s") biomarker endpoints were measured by ELISA. Overt cytotoxicity to cells in confluent adherent cultures (all systems other than the BT system) was assessed by measuring total protein levels using sulforhodamine B (SRB) staining in parallel cultures at the time of biomarker measurements, indicated as SRB endpoints. For proliferation assays for adherent cell types, individual cell types are cultured at sub-confluence and relative cell numbers quantified by SRB staining at time points optimized for each system (48 h: 3C and CASM3C systems; 72 h: BT and HDF3CGF systems; 96 h: SAg system). SRB was performed by staining cells with 0.1% SRB after fixation with 10% TCA and reading wells at 560 nm.Viability and proliferation of PBMC (T cells) was quantified by Alamar Blue reduction for the SAg and BT systems. For PBMC viability (referred to as PBMC Cytotoxicity within the assay endpoint names), cells were plated (75,000/well in a 96-well plate) and then chemical samples added for 1 h before addition of activators, SEB and TSST-1 (20 ng/mL final concentration each). Cells were incubated for 90 h. Then, Alamar Blue (20 uL/well) (Invitrogen, Cat DAL1100) was added for 6 h, and the plates were read with a fluorescence microplate reader at 546/580 nm (excitation/emission). For PBMC proliferation, cells were plated and activated as above but incubated for only 16 h prior to addition of Alamar Blue. Plates were read after 6 h.

Sequence of E-selectin (Homo sapiens) (P16581 whole entry, looked up): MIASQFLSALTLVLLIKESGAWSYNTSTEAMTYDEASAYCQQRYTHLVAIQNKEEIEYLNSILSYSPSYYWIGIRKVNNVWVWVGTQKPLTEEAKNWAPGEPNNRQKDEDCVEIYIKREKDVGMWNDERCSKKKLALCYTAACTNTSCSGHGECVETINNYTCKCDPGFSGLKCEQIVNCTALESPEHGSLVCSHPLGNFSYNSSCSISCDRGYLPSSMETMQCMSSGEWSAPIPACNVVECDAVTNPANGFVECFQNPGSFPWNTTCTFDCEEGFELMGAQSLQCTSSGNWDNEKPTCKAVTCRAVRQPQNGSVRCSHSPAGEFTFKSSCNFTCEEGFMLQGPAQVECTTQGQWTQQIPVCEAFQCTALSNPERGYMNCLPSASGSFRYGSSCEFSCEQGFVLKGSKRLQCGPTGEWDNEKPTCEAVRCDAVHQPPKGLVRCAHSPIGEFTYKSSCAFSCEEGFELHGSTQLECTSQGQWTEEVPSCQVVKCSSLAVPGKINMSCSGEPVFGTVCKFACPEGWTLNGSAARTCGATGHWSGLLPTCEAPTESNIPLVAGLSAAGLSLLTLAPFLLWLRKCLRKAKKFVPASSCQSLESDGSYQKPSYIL

| Structure (SMILES) | outcome | AC50 |
| --- | --- | --- |
| CNC(=O)Oc1ccccc1OC(C)C | inactive |  |
| O=C(O)C(F)(F)C(F)(F)C(F)(F)C(F)(F)C(F)(F)C(F)(F)C(F)(F)F | inactive | 16.1 µM (active) |
| O=C(O)CCCOc1ccc(Cl)cc1Cl | inactive |  |
| ClC1C(Cl)C(Cl)C(Cl)C(Cl)C1Cl (stereo not given) | inactive |  |
| O=[N+]([O-])c1c(Cl)c(Cl)c(Cl)c(Cl)c1Cl |  | 31.1 µM (active) |
| CCOc1nc(NC)nc(NC(=O)NS(=O)(=O)c2ccccc2C(=O)OC)n1 | inactive |  |
| CCc1ccc(C(=O)NN(C(=O)c2cc(C)cc(C)c2)C(C)(C)C)cc1 | inactive |  |
| OCCOc1ccccc1 | inactive |  |
| CCCN(CCC)c1c([N+](=O)[O-])cc(C(F)(F)F)cc1[N+](=O)[O-] |  | 15.2 µM (active) |
| O=[N+]([O-])/N=C1\NCCN1Cc1ccc(Cl)nc1 | inactive |  |
| CC(C)N(C(=O)COc1nnc(C(F)(F)F)s1)c1ccc(F)cc1 | inactive |  |
| COC(=O)c1ccccc1CS(=O)(=O)NC(=O)Nc1nc(OC)cc(OC)n1 | inactive |  |
| CNC(=O)Oc1cccc(N=CN(C)C)c1 |  | 20 µM (active) |
| O=S1OCC2C(CO1)C1(Cl)C(Cl)=C(Cl)C2(Cl)C1(Cl)Cl (stereo not given) |  | 30.9 µM (active) |
| COC(=O)c1ccccc1S(=O)(=O)NC(=O)N(C)c1nc(C)nc(OC)n1 | inactive |  |
| COP(=S)(OC)Oc1ccc([N+](=O)[O-])cc1 | inactive |  |
| C#CCN1C(=O)COc2cc(F)c(N3C(=O)C4=C(CCCC4)C3=O)cc21 | inactive |  |
| O=C(O)COc1ccc(Cl)cc1Cl | inactive |  |
| Oc1ccc(Cl)cc1Cc1ccccc1 |  | 31.3 µM (active) [middle of 6 runs] |
| CCOCN(C(=O)CCl)c1c(C)cccc1CC |  | 28.5 µM (active) |

| Structure (SMILES) | outcome | AC50 |
| --- | --- | --- |
| CC(C)OC(=O)Nc1cccc(Cl)c1 | inactive |  |
| N#CN | inactive |  |
| N#Cc1c(Cl)c(Cl)c(Cl)c(C#N)c1Cl |  | 0.758 µM (active) |
| CCN(CC)C(=O)SCc1ccc(Cl)cc1 | inactive |  |
| Cc1cc(C)nc(NC(=O)NS(=O)(=O)c2ccccc2C(=O)OC2COC2)n1 | inactive |  |
| CCC(C)Nc1c([N+](=O)[O-])cc(C(C)(C)C)cc1[N+](=O)[O-] (stereo not given) |  | 14.6 µM (active) |
| COC(=O)c1ccccc1S(=O)(=O)NC(=O)Nc1nc(C)nc(OC)n1 | inactive |  |
| CC1(c2ccc(Oc3ccccc3)cc2)OC(=O)N(Nc2ccccc2)C1=O (stereo not given) |  | 20 µM (active) |
| COc1cc(OC)nc(NC(=O)NS(=O)(=O)c2cc(NC=O)ccc2C(=O)N(C)C)n1 | inactive |  |
| O=C(NC(=O)c1c(F)cccc1F)Nc1ccc(OC(F)(F)C(F)OC(F)(F)F)c(Cl)c1 (stereo not given) | inactive |  |
| COP(=O)(OC)OC=C(Cl)Cl | inactive |  |
| CCC(C)(NC(=O)c1cc(Cl)c(C)c(Cl)c1)C(=O)CCl (stereo not given) |  | 10.1 µM (active) |
| CCCN(CCOc1c(Cl)cc(Cl)cc1Cl)C(=O)n1ccnc1 | inactive |  |
| CN1CSC(=S)N(C)C1 |  | 19 µM (active) |
| O=C(Nc1ccccc1)Nc1cnns1 | inactive |  |
| CNC(=O)/C=C(\C)OP(=O)(OC)OC | inactive |  |
| CC[C@H](C)[C@H]1O[C@]2(C=C[C@@H]1C)C[C@@H]1C[C@@H](C/C=C(\C)[C@@H](O[C@H]3C[C@H](OC)[C@@H](O[C@H]4C[C@H](OC)[C@@H](O)[C@H](C)O4)[C@H](C)O3)[C@@H](C)/C=C/C=C3\CO[C@@H]4[C@H](O)C(C)=C[C@@H](C(=O)O1)[C@]34O)O2 (tested in a mixture with another compound) |  | 9.62 µM (active) |
| O=C1c2ccccc2C(=O)N1SC(Cl)(Cl)Cl | inactive |  |
| CCS(=O)(=O)c1cccnc1S(=O)(=O)NC(=O)Nc1nc(OC)cc(OC)n1 |  | 7.35 µM (active) |
